High-throughput results deposited in PubChem BioAssay by National Center for Advancing Translational Sciences (NCATS).
HT1080 IDH1KD tx – toxicity to HT-1080 IDH1 knockdown cells (counter line). HT-1080 IDH1 knockdown viability, ATP luminescence, 48 h. Potency, µM (highest dose often 46.1 µM), without a hit: at the highest dose activity, negative = toxicity, hits mostly cytotoxic. 2% of 360,000 active;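 note: potency is the fitted concentration of half-maximal effect; 0% = DMSO wells and -100% = cell-free medium wells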
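Using the IDH1-knockdown HT-1080 line run in the same batch and compound series as the NT line, viability after 48 h at 37 °C was determined by CellTiter-Glo luminescence and expressed as % activity.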
TDP1 cell noCPT – qHTS for Inhibitors of human tyrosyl-DNA phosphodiesterase 1 (TDP1): qHTS in cells in absence of CPT | DT40 Tdp1-/- hTDP1 cells, no CPT, ATP luminescence, 48 h | Potency, µM (series often up to 46.2 µM), for inactives: at the highest dose activity change, negative = growth inhibition, hits mostly inhibitors | 15% of 420,000 active; note: potency is the fitted concentration of half-maximal effect; nearly all actives have a fitted effect of over 55% in size
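DT40 Tdp1-/-;hTDP1 cells, no CPT (DMSO vehicle only), 400 cells/well; compounds pin-transferred; ≥48 hr, 37 °C; CellTiter-Glo 30 min RT dark, luminescence read.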
HT1080NT lethal – kills 2HG-producing HT-1080-NT fibrosarcoma cells; 1.6% of 360,000 active; HT-1080-NT fibrosarcoma viability, CellTiter-Glo ATP luminescence, 48 h; AID 686970; Potency, µM (top dose mostly 46.1 µM), inactives show at the top dose activity, negative = less viability, actives largely listed as cytotoxic;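 note: NT is the 2HG producing partner of a matched IDH1 knockdown line; potency is the fitted concentration of half-maximal effect; 0% = DMSO-treated cells and -100% = media-only wells without cells; nearly all actives have a fitted effect of over 55% in size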
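Viability by CellTiter-Glo luminescence after 48 h compound exposure at 37C of HT-1080-NT cells (750/well, RPMI, 5% FBS). % activity scaled between DMSO wells and medium-only wells, then curve-fitted and categorized by curve class.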
IL1B secr inh – inhibitors of inflammasome signaling (IL-1 beta secretion) | THP-1 LPS/ATP IL-1B secretion, AlphaLISA, 16 h; stronger effect = lower value | activity change, % at 57.5 µM | 4.7% of 360,000 active | AID 743279; in the data active = activity change below about -50%; inconclusive = mostly about -30% to -49%
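THP-1 cells pretreated 1 hr with compounds (up to 57.5 uM final), then stimulated with LPS (250 ng/mL final) plus ATP (1.25 mM final); secreted IL-1B measured by AlphaLISA after 16 hr, decreased signal indicating inhibition.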
TDP1 cell CPT – DT40-hTDP1 cell growth loss with CPT; chicken DT40 Tdp1-/-;hTDP1 cells + 20 nM CPT, ATP luminescence, 48 h; Potency, µM (series often up to 46.2 µM), for inactives: at the highest dose activity change, negative = growth inhibition, hits mostly inhibitors; 12% of 420,000 active; note: potency is the fitted concentration of half-maximal effect; nearly all actives have a fitted effect of over 55% in size
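Chicken DT40 Tdp1-/- cells stably complemented with human TDP1 were seeded at 400 cells/well in medium containing 20 nM camptothecin, exposed to pin-transferred compounds, and grown at 37 °C for at least 48 hr. Viability was read as ATP luminescence.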
Starred values were filed as active, the others as inactive; ? = inconclusive; nt = not tested or not shown; ! = a repeat was not active; [ ] = another dose, or the depositor's remark. Rows were chosen to be rich in hits. Some 19% of all compounds tested hit in one or more screens of this group. Unless noted, calls come from the whole dose curve; as a rule, active = well fitted curve in the direction sought with a large enough effect; inconclusive = small, poorly fitted or top-dose-only effect, or another doubt; inactive = no such curve, though single readings can be large; an effect the other way counts as inactive or inconclusive. Unless noted, % is set by controls: 0 for no effect and ±100 for the full control effect.

SMILES	HT1080 IDH1KD tx	TDP1 cell noCPT	HT1080NT lethal	IL1B secr inh	TDP1 cell CPT
CCNc1ccc(S(=O)(=O)NCCN(C)C)cc1[N+](=O)[O-]	-1.6%	-6.9%	0.0%	7.0	0.4%
COc1ccc2c(C(=O)c3ccc(C)cc3)n(CCCC(N)=O)[n+]([O-])c2c1	-11.0%	-17.4%	-2.6%	-2.8	2.0%
O=C(CSc1ncn[nH]1)NCCC(c1ccccc1)c1ccccc1	-6.3%	?	-9.4%	-5.6	-20.5%
Cc1cccc(NC(=O)c2nc[nH]c2C(=O)N[C@@H](C)c2ccccc2)c1	14.6µM*	29.1µM*	?	?	23.1µM*
CC1=C(C(=O)OCC2CCCO2)C(c2coc3ccc(Cl)cc3c2=O)C2=C(CCCC2=O)N1 (centres undefined)	-15.6%	-28.5%	-13.4%	4.3	2.1%
CC(C)CN1CCC(CN2CCNC(=O)C2=O)CC1	3.0%	-7.3%	-0.2%	8.1	8.4%
CN(C)c1ccc(-c2nc3cnccn3c2Nc2cccc(C(F)(F)F)c2)cc1	nt	?	nt	nt	25.9µM*
Cn1nc(-c2ccc(Cl)cc2)c2cc(C(=O)NC3CC3)sc21	-8.5%	?	-7.3%	0.0	?
CCS(=O)(=O)c1nc(S(=O)(=O)c2ccc(C)cc2)c(NCCCOC)s1	nt	?	nt	nt	-24.2%
CC(C)CCCN1CCN=C1N(C)C	4.2%	-27.6%	0.5%	-0.1	-4.9%
COc1cccc(C(=O)Nc2cccc3c2ccc2cccn23)c1	-28.0%	23.1µM*	-23.1%	-29.9	16.4µM*
Clc1ccc(-c2cc(C3CCNCC3)[nH]n2)cc1	-2.3%	25.9µM*	?	?	23.1µM*
Cc1ccc(C(=O)NNC(=O)c2ccc3ccccc3c2)cc1	4.1%	?	5.9%	2.2	-4.3%
CCN(CC)c1ccc(NS(=O)(=O)c2cc(-c3onc(C)c3C)ccc2OC)c(C)c1	nt	?	nt	nt	23.1µM*
C[C@H](NC(=O)c1nc[nH]c1C(=O)N[C@@H](CCCCNC(=O)OC(C)(C)C)C(=O)OC(C)(C)C)C(=O)OC(C)(C)C	-28.7%	?	-19.3%	0.0	?
Cc1cccc(Nc2nc(N)c([N+](=O)[O-])c(NCc3ccco3)n2)c1	?	?	?	?	-9.1%
C[C@@H]1CN(Cc2cn(C)nc2-c2cccc(Cl)c2)C[C@H](C)O1	-2.2%	?	3.6%	1.8	-20.2%
CCCc1cc(=O)[nH]c(Nc2cc(C)ccc2OC)n1	nt	-26.3%	nt	nt	-10.8%
COC(=O)CNc1nc(-c2ccncc2)nc2ccccc12	0.4%	?	5.6%	50.8	-12.0%
Cc1ccc(NC(=O)CSc2nnc(-c3cc4occc4n3C)n2-c2ccccc2C)c(C)c1	nt	18.4µM*	nt	nt	?
CC(C)Cc1nn2c(=O)cc(COC(=O)c3ccc(NC(=O)CCc4ccccc4)cc3)nc2s1	nt	-20.7%	nt	nt	0.8%
CC(C)CCC(CCN1CCCC1)c1ccc2c(c1)OCO2 (centres undefined)	-15.7%	?	-10.5%	-70.4*	?
COc1ccc(C2CC(c3ccc4ccccc4c3)=NN2C(=O)COC(=O)C2CCC(=O)N2)cc1 (centres undefined)	?	?	?	-69.5*	16.4µM*
CCc1c(C2(O)CCCCC2)[nH]c2cnccc12	-1.8%	18.4µM*	0.0%	36.4	?
O=C(Nc1ccc(Cl)cc1Cl)c1cccc(N2C(=O)C=CC2=O)c1	?	0.581µM*	?	0.0	1.03µM*
SMILES	HT1080 IDH1KD tx	TDP1 cell noCPT	HT1080NT lethal	IL1B secr inh	TDP1 cell CPT
CSc1ncc(Cl)c(C(=O)N(Cc2ccc(N(C)C)cc2)Cc2ccco2)n1	nt	7.31µM*	nt	nt	?
CCC1CCCCN1CCCNC(=O)c1c(O)nc2c(C)cccn2c1=O (centres undefined)	6.1%	6.8%	-14.3%	-19.5	12.6%
CC[C@]1(O)C[C@H]2CN(CCc3c([nH]c4ccccc34)[C@@](C(=O)OC)(c3cc4c(cc3OC)N(C=O)[C@H]3[C@@](O)(C(=O)OC)[C@H](OC(C)=O)[C@]5(CC)C=CCN6CC[C@]43[C@@H]65)C2)C1	nt	0.237µM*!	nt	nt	0.237µM*
O=C(Nc1cccc([N+](=O)[O-])c1)NN1CCCCCC1	-11.5%	18.4µM*	-15.3%	?	?
CCCCc1ccc(-n2nc3ccc(NC(=O)c4cc5ccccc5o4)cc3n2)cc1	nt	10.3µM*	nt	nt	?
CSc1nc2c([nH]1)c(=S)n(C)c(=O)n2C	-3.3%	5.17µM*	1.5%	-19.5	5.8µM*
Cc1cccc(C(=O)Nc2ccc3nc(SCC(=O)N4CCCC4)sc3c2)c1	nt	16.4µM*	nt	nt	?
Cc1ccc(C)c(CN2C(=O)CSc3ccc(C(=O)NCC(C)CN4CCC(C)CC4)cc32)c1 (centres undefined)	4.2%	?	3.7%	0.8	14.6µM*
COc1ccc(NS(=O)(=O)c2ccc3c(c2)n(C)c(=O)c(=O)n3C)cc1Cl	nt	?	nt	nt	-12.5%
COc1ccccc1CNc1nc(Nc2ccccc2-n2cccn2)c2sccc2n1	?	16.4µM*	?	-14.8	14.6µM*
O=c1c2cccnc2n(Cc2ccccc2F)c(=O)n1Cc1ccc(F)cc1	nt	?	nt	nt	-19.6%
OCCSc1nncn1/N=C/c1c[nH]c2ccccc12	-1.2%	-3.0%	-1.9%	5.2	-14.4%
CCOCCn1ccc2c(OCC(=O)Nc3ccc(OC)c(OC)c3)cccc2c1=O	-1.8%	10.3µM*	-20.7%	15.2	14.6µM*
O=C(NC1CCCC1)C1CCN(C(=O)c2ccc(-c3ccccc3)cc2)CC1	-8.9%	?	4.4%	-17.5	-18.5%
Cc1cc(C)cc(-n2c(C)nc3cc(C(=O)NCc4ccc(F)cc4)ccc32)c1	nt	14.6µM*	nt	nt	?
COc1ccc(OC)c(/C=C/C(=O)c2ccc(Cl)cc2)c1	?	?	?	-89.4*	18.4µM*
O=Cc1ccc(N2CCOCC2)cc1	nt	-2.6%	nt	nt	10.3%
CC1Cn2c(C(=O)NCCc3ccc(Cl)cc3)cc3cccc(c32)S1 (centres undefined)	nt	?	nt	nt	16.4µM*
CCc1cc2c(SCC(=O)c3ccc(Cl)s3)ncnc2s1	0.3%	?	-0.2%	-8.5	?
COP(=O)(OC)c1nc(-c2cccc3ccccc23)oc1NCc1ccccc1	-0.3%	18.4µM*	-14.4%	-22.5	16.4µM*
COc1cc(NC(=O)c2c(F)c(F)c(OC)c(F)c2F)ccc1NC(=O)c1cccs1	-5.7%	18.4µM*	-1.4%	0.0	20.6µM*
COc1ccc(CNCc2c(C(=O)O)n(Cc3ccc(F)cc3)c3cc(C)ccc23)cc1OC	nt	23.1µM*	nt	nt	20.6µM*
CC(=O)OC1CC(C)N(C(=O)c2ccccc2)c2ccc(C)cc21 (centres undefined)	0.7%	?	-1.0%	-3.4	?
